Test results from PubChem BioAssay.
The source made the active and inactive calls. The rule behind the calls is not given here.

assay: modulation of C. elegans fzo-1 (AID 1259413);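 note: fzo-1 mutant C. elegans worms in liquid wells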; conditions: C. elegans fzo-1 modulator screen, mean read-out; stronger effect = higher value

Mean signal, inactive:
OCCN1CCN(CCCN2c3ccccc3Sc3ccc(C(F)(F)F)cc32)CC1 243
NS(=O)(=O)c1cc2c(cc1Cl)NC=NS2(=O)=O 245
O=C1C(CCS(=O)c2ccccc2)C(=O)N(c2ccccc2)N1c1ccccc1 (configuration not stated) 224
Cc1ccc(-c2cc(C(F)(F)F)nn2-c2ccc(S(N)(=O)=O)cc2)cc1 242
CN[C@H]1CC[C@@H](c2ccc(Cl)c(Cl)c2)c2ccccc21 250
Cc1ccccc1C(OCCN(C)C)c1ccccc1 (configuration not stated) 231
CCc1nc(N)nc(N)c1-c1ccc(Cl)cc1 234
COc1cc2nc(N(C)CCCNC(=O)C3CCCO3)nc(N)c2cc1OC (configuration not stated) 257
CN(C)CCOC(c1ccc(Cl)cc1)c1ccccn1 (configuration not stated) 244
N[C@@H](C(=O)N[C@@H]1C(=O)N2C(C(=O)O)=C(Cl)CS[C@H]12)c1ccccc1 277
Nc1ncn([C@@H]2O[C@H](CO)[C@@H](O)[C@H]2O)c(=O)n1 231
NCc1ccc(S(N)(=O)=O)cc1 250
Cc1ncc([N+](=O)[O-])n1CC(C)O (configuration not stated) 281
Cc1ccc(C)c(OCCCC(C)(C)C(=O)O)c1 239
CN1CCCC(n2nc(Cc3ccc(Cl)cc3)c3ccccc3c2=O)CC1 (configuration not stated) 269
NS(=O)(=O)c1cc2c(cc1C(F)(F)F)NC(Cc1ccccc1)NS2(=O)=O (configuration not stated) 239
COC1=CC(=O)C[C@@H](C)[C@]12Oc1c(Cl)c(OC)cc(OC)c1C2=O 231
